Measured values: PubChem BioAssay (NCATS)
Inconclusive results are not listed. Calls of active or inactive are those of the source. Calls follow the shape of the dose curve; as a rule, active = well fitted curve in the direction sought with a large enough effect; inconclusive = small, poorly fitted or top-dose-only effect, or another doubt; inactive = no such curve, though single readings can be large; an effect the other way counts as inactive or inconclusive.

Tests used:
[1] = qHTS of pediatric cancer cell lines to identify multiple opportunities for drug repurposing: Primary screen for SK-N-SH cells (AID 1347098); conditions: SK-N-SH viability, CellTiter-Glo luminescence, 48 h; series mostly up to 57 µM;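 also: DMSO served as neutral control and bortezomib at 2.3 µM as positive control; nearly all actives have a fitted effect of over 65% in size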
Procedure, shortened: (§1)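 Cells (500-1,000/well) rested 5 h, then received compounds for 48 h; metabolically active cells were measured by CellTiter-Glo luminescence. Final concentrations spanned up to 46 µM (MIPE, 11-point) or 0.59 nM-46 µM (NPC, 8-point) in primary screens, 11-point in follow-ups.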

[2] = qHTS of pediatric cancer cell lines to identify multiple opportunities for drug repurposing: Primary screen for NB1643 cells (AID 1347099); conditions: NB1643 neuroblastoma viability, CellTiter-Glo luminescence, 48 h; series mostly up to 46 µM; also: nearly all actives have a fitted effect of over 50% in size
Procedure, shortened: (§2)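 Viability was measured as metabolically active cells after 48 hours of treatment, read by CellTiter-Glo luminescence. Compounds were tested at multiple final concentrations, giving concentration-response curves.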

[3] = qHTS of pediatric cancer cell lines to identify multiple opportunities for drug repurposing: Primary screen for LAN-5 cells (AID 1347100); conditions: LAN-5 neuroblastoma viability, CellTiter-Glo luminescence, 48 h; series mostly up to 46 µM
Procedure, shortened: (§3)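 Viability after 48 h compound treatment at 37C, 500-1,000 cells/well, read as ATP luminescence with CellTiter-Glo. Primary screens used 11-point (MIPE, 0.78 nM-46 µM) or 8-point (NPC, 0.59 nM-46 µM) final concentrations; follow-up screens used 11-point dilutions.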

[4] = qHTS of pediatric cancer cell lines to identify multiple opportunities for drug repurposing: Primary screen for BT-12 cells (AID 1347101); conditions: BT-12 viability, CellTiter-Glo luminescence, 48 h; series mostly up to 57.3 µM; also: nearly all actives have a fitted effect of over 25% in size
Procedure, shortened: as §1

[5] = qHTS of pediatric cancer cell lines to identify multiple opportunities for drug repurposing: Primary screen for Rh18 cells (AID 1347102); conditions: Rh18 rhabdomyosarcoma viability, CellTiter-Glo luminescence, 48 h; series mostly up to 46 µM; also: nearly all actives have a fitted effect of over 65% in size
Procedure, shortened: as §3

[6] = qHTS of pediatric cancer cell lines to identify multiple opportunities for drug repurposing: Primary screen for OHS-50 cells (AID 1347103); conditions: OHS-50 osteosarcoma viability, CellTiter-Glo luminescence, 48 h; series mostly up to 57.3 µM; also: nearly all actives have a fitted effect of over 40% in size
Procedure, shortened: as §1

[7] = qHTS of pediatric cancer cell lines to identify multiple opportunities for drug repurposing: Primary screen for RD cells (AID 1347104); conditions: RD rhabdomyosarcoma viability, CellTiter-Glo luminescence, 48 h; series mostly up to 46 µM; also: nearly all actives have a fitted effect of over 55% in size
Procedure, shortened: as §2

[8] = qHTS of pediatric cancer cell lines to identify multiple opportunities for drug repurposing: Primary screen for MG 63 (6-TG R) cells (AID 1347105); conditions: MG 63 (6-TG R) viability, CellTiter-Glo, 48 h; series mostly up to 46 µM; also: nearly all actives have a fitted effect of over 50% in size
Procedure, shortened: as §2

[9] = qHTS of pediatric cancer cell lines to identify multiple opportunities for drug repurposing: Primary screen for control Hh wild type fibroblast cells (AID 1347106); conditions: Hh wild-type fibroblast viability, CellTiter-Glo luminescence, 48 h; series mostly up to 46 µM;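 also: a drop in luminescence marks cytotoxicity and a rise apparent proliferation; nearly all actives have a fitted effect of over 55% in size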
Procedure, shortened: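 Cells (500-1,000/well) in growth media were settled 5 h at 37 degrees C, then given compounds for 48 h. Viability was read as CellTiter-Glo luminescence. Primary runs used MIPE at 11 points (0.78 nM-46 µM) and NPC at 8 points (0.59 nM-46 µM); follow-ups used 11 points.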

[10] = qHTS of pediatric cancer cell lines to identify multiple opportunities for drug repurposing: Primary screen for Rh30 cells (AID 1347107); conditions: Rh30 rhabdomyosarcoma viability, CellTiter-Glo luminescence, 48 h; series mostly up to 46 µM; also: nearly all actives have a fitted effect of over 75% in size
Procedure, shortened: as §3

[11] = qHTS of pediatric cancer cell lines to identify multiple opportunities for drug repurposing: Primary screen for Rh41 cells (AID 1347108); conditions: Rh41 rhabdomyosarcoma viability, CellTiter-Glo luminescence, 48 h; series mostly up to 46 µM;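 also: luminescence drop marks cytotoxic hits; nearly all actives have a fitted effect of over 70% in size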
Procedure, shortened: as §2

Measured: Potency

CO[C@]1(NC(=O)CSC(F)F)C(=O)N2C(C(=O)O)=C(CSc3nnnn3CCO)CO[C@H]21
inactive: [1] | [2] | [3] | [4] | [5] | [6] | [7] | [8] | [9] | [10] | [11]

CN1C(=O)c2ccccc2C1=O
inactive: [1] | [2] | [3] | [4] | [5] | [6] | [7] | [8] | [9] | [10] | [11]

CC(=O)N(c1onc(C)c1C)S(=O)(=O)c1ccc(N)cc1
inactive: [1] | [2] | [3] | [4] | [5] | [6] | [7] | [8] | [9] | [10] | [11]

Cc1c(N)cccc1C(F)(F)F
inactive: [1] | [2] | [3] | [4] | [5] | [6] | [7] | [8] | [9] | [10] | [11]

CC(=O)N(CC(=O)N(C)C)c1ccccc1
inactive: [1] | [2] | [3] | [4] | [5] | [6] | [7] | [8] | [9] | [10] | [11]

Oc1ccccc1-c1nnco1
inactive: [1] | [2] | [3] | [4] | [5] | [6] | [7] | [8] | [9] | [10] | [11]

CN1CCC(=C2c3ccccc3CCc3cccnc32)CC1
inactive: [1] | [2] | [3] | [4] | [5] | [6] | [7] | [8] | [9] | [10] | [11]

CCS(=O)(=O)c1ccc(OC)c(C(=O)OC)c1
inactive: [1] | [2] | [3] | [4] | [5] | [6] | [7] | [8] | [9] | [10] | [11]

CC(=O)CC/C=C(\C)CC/C=C(\C)CC/C=C(\C)CCC=C(C)C
inactive: [1] | [2] | [3] | [4] | [5] | [6] | [7] | [8] | [9] | [10] | [11]

O=C(O)c1ccc(OCCN2CCCCC2)cc1
inactive: [1] | [2] | [3] | [4] | [5] | [6] | [7] | [8] | [9] | [10] | [11]

O=C(O)c1ccccc1S
inactive: [1] | [2] | [3] | [4] | [5] | [6] | [7] | [8] | [9] | [10] | [11]

CC(=O)OCC(=O)Nc1cc(C#N)cc(NC(=O)COC(C)=O)c1Cl
inactive: [1] | [2] | [3] | [4] | [5] | [6] | [7] | [8] | [9] | [10] | [11]

Cc1onc(-c2ccccc2)c1C(=O)Cl
inactive: [1] | [2] | [3] | [4] | [5] | [6] | [7] | [8] | [9] | [10] | [11]

O=P(O)(O)OCC(O)CO (centres undefined)
inactive: [1] | [2] | [3] | [4] | [5] | [6] | [7] | [8] | [9] | [10] | [11]

CC(C(=O)O)c1ccc(/C=C2\CCCCC2=O)cc1 (centres undefined)
inactive: [1] | [2] | [3] | [4] | [5] | [6] | [7] | [8] | [9] | [10] | [11]

Cc1ccc2ccc(Cl)cc2n1
inactive: [1] | [2] | [3] | [4] | [5] | [6] | [7] | [8] | [9] | [10] | [11]

Cc1ccccc1C(=O)N1CC/C(=N\OS(=O)(=O)O)c2ccc(Cl)cc21
inactive: [1] | [2] | [3] | [4] | [5] | [6] | [7] | [8] | [9] | [10] | [11]

CC1(C)O[C@@H]2C[C@H]3[C@@H]4C[C@H](F)C5=CC(=O)C=C[C@]5(C)[C@@]4(F)[C@@H](O)C[C@]3(C)[C@]2(C(=O)CO)O1
inactive: [1] | [2] | [3] | [4] | [5] | [6] | [7] | [8] | [9] | [10] | [11]

COc1ccccc1N1CCN(CC(O)COc2cc(OC)c(OC)c(OC)c2)CC1 (centres undefined)
inactive: [1] | [2] | [3] | [4] | [5] | [6] | [7] | [8] | [9] | [10] | [11]
